Experimental data from PubChem BioAssay AID1159580 (chemical genetic matrix, 2015).
Out of some 5,500 compounds screened, about 2,000 (36%) were called active. Another 18% or so got no clear call; they are omitted. Rule as the data show it: active = normalized growth mostly below about 0.91 (no sharp cut-off); inconclusive = no clear call, values can overlap the other calls; inactive = mostly above about 0.92. The list shows a part of the results.

Test: chemical genetic growth profiling, strain panel (AID 1159580);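 also: tested at 20 µM; growth read once vehicle control cultures reached saturation at 30 °C; 1 = growth at the plate median or of vehicle wells; lower values mean less growth of the strain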
Conditions: S. cerevisiae deletion strains, growth OD

Measured: normalized growth

Oc1cc(O)c2c(c1)OC(c1cc(O)c(O)c(O)c1)C(O)C2c1c(O)cc(O)c2c1OC(c1cc(O)c(O)c(O)c1)C(O)C2c1c(O)cc(O)c2c1OC(c1cc(O)c(O)c(O)c1)C(O)C2 (stereo not given)
inactive: locus YAL013W, strain DEP1, hits give low values 0.977 | locus YBR021W, strain FUR4, hits give low values 1.02 | locus YBR229C, strain ROT2, hits give low values 0.992 | locus YCL029C, strain bik1, hits give low values 0.999 | locus YDL035C, strain GPR1, hits give low values 0.889 | locus YDL074C, strain BRE1, hits give low values 0.846 | locus YDL101C, strain DUN1, hits give low values 0.913 | locus YDL134C, strain PPH21, hits give low values 0.937 | locus YDL185W, strain tfp1, hits give low values 0.973 | locus YDL192W, strain arf1, hits give low values 0.948 | locus YDR101C, strain arx1, hits give low values 1.03 | locus YDR150W, strain NUM1, hits give low values 0.964 | locus YDR162C, strain NBP2, hits give low values 0.84 | locus YDR318W, strain mcm21, hits give low values 0.973 | locus YDR388W, hits give low values 1 | locus YDR502C, strain sam2, hits give low values 0.979 | locus YEL061C, strain CIN8, hits give low values 0.933 | locus YER110C, hits give low values 1.02 | locus YER155C, strain BEM2, hits give low values 1.02 | locus YER167W, strain BCK2, hits give low values 1.02 | locus YGL078C, strain dbp3, hits give low values 1.02 | locus YGL086W, strain mad1, hits give low values 0.964 | locus YGL248W, strain PDE1, hits give low values 0.911 | locus YGR078C, strain PAC10, hits give low values 0.918 | locus YGR135W, strain pre9, hits give low values 0.912 | locus YGR252W, strain gcn5, hits give low values 0.963 | locus YHR030C, strain SLT2, hits give low values 0.972 | locus YHR079C, strain IRE1 (second series), hits give low values 1.04 | locus YHR094C, strain hxt1, hits give low values 1.02 | locus YHR200W, strain rpn10, hits give low values 0.98 | locus YIL066C, strain RNR3, hits give low values 0.919 | locus YIL073C, strain SPO22, hits give low values 0.9 | locus YIL125W, strain kgd1, hits give low values 1.02 | locus YIR030C, strain dcg1, hits give low values 1 | locus YJL095W, strain BCK1, hits give low values 0.845 | locus YJL134W, strain LCB3, hits give low values 0.99 | locus YJL168C, strain set2, hits give low values 1 | locus YJR043C, strain POL32, hits give low values 0.857 | locus YKL068W, hits give low values 1.02 | locus YKL085W, strain MDH1 (second series), hits give low values 1.01 | locus YKL085W, strain MDH1, hits give low values 1.01 | locus YKL190W, strain CNB1, hits give low values 0.961 | locus YKR001C, strain vps1, hits give low values 0.982 | locus YLR039C, strain RIC1, hits give low values 0.836 | locus YLR102C, strain apc9, hits give low values 1.02 | locus YLR262C, strain YPT6, hits give low values 0.935 | locus YLR268W, strain sec22, hits give low values 0.96 | locus YLR330W, strain CHS5, hits give low values 1 | locus YLR342W, strain FKS1 (second series), hits give low values 0.919 | locus YLR371W, strain rom2, hits give low values 0.91 | locus YLR418C, strain cdc73, hits give low values 0.92 | locus YML016C, strain PPZ1, hits give low values 0.94 | locus YML032C, strain rad52, hits give low values 1 | locus YML124C, strain tub3, hits give low values 1.01 | locus YMR078C, strain ctf18, hits give low values 1.01 | locus YMR223W, strain ubp8, hits give low values 0.947 | locus YMR307W, strain GAS1, hits give low values 0.928 | locus YNL067W, strain RPL9B, hits give low values 0.917 | locus YNL233W, strain BNI4, hits give low values 0.945 | locus YNL250W, strain rad50, hits give low values 1 | locus YNL271C, strain bni1, hits give low values 0.989 | locus YNL298W, strain CLA4, hits give low values 1.01 | locus YNL307C, strain MCK1, hits give low values 1.02 | locus YNR052C, strain pop2, hits give low values 0.952 | locus YOL012C, strain htz1 0.566 | locus YOL147C, strain pex11, hits give low values 1.01 | locus YOR061W, strain CKA2, hits give low values 0.931 | locus YOR069W, strain VPS5, hits give low values 0.976 | locus YOR136W, strain idh2, hits give low values 1.02 | locus YOR144C, strain elg1, hits give low values 1 | locus YOR184W, strain ser1, hits give low values 0.968 | locus YOR316C, strain cot1, hits give low values 1.01 | locus YPL055C, strain LGE1, hits give low values 0.886 | locus YPL241C, strain CIN2, hits give low values 0.974 | locus YPR119W, strain clb2, hits give low values 1.02 | locus YPR141C, strain kar3, hits give low values 1 | locus YPR163C, strain tif3, hits give low values 1.01 | locus YPR167C, strain met16, hits give low values 0.982 | strain wtn01, hits give low values 1.01
active: locus YGR229C, strain SMI1, hits give low values 0.747 | locus YHR129C, strain ARP1, hits give low values 0.915 | locus YJL187C, strain SWE1 (second series), hits give low values 0.775 | locus YKL009W, strain mrt4, hits give low values 1.15 [resistant] | locus YLR058C, strain SHM2, hits give low values 0.835 | locus YNL322C, strain KRE1, hits give low values 0.916
